Screening results (PubChem BioAssay)
The sample as a whole holds a higher share of hits than the screen did.
AMA1-RON2 inh: qHTS for Inhibitors of AMA1-RON; Towards Development of Antimalarial Drug Lead: Primary Screen. AlphaScreen AMA1-biotinylated RON2 peptide binding. 0.2% of 360,000 active. Plasmodium falciparum AMA1 (3D7) - RON2 peptide interaction. Potency, µM (top dose mostly 58.2 µM), for the others: at the top dose activity change, negative = inhibition, hits mostly inhibitors; active = well fitted inhibition curve with a large enough effect; inconclusive = small, poorly fitted or top-dose-only effect; inactive = no such curve, though single readings can be large or run the other way;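 also: potency is read from the fitted curve at half-maximal effect; 0% = vehicle wells and -100% = peptide control; nearly all actives have a fitted effect of over 45% in size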
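AMA1 (3D7) with his tag at 25 nM final met compounds first, then biotinylated RON2 peptide at 25 nM; detection used donor plus acceptor beads, 10 µg/mL apiece, read by AlphaScreen after 30 min at room temperature.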
Cycloheximide cs: Cycloheximide Counterscreen for Small Molecule Inhibitors of Shiga Toxin; cell reporter, cycloheximide protein synthesis inhibition counterscreen; max response, %; 12% of 300,000 active; in the data active = max response mostly above about 13%, no sharp cut-off; inactive = mostly below about 14%; also: read at 38.3 µM for the half of the compounds with a filed dose; 0% is about no effect
Lassa entry inh: qHTS for Inhibitors of binding or entry into cells for Lassa Virus | Lassa virus pseudotype entry inhibition, cell reporter | Potency, µM (doses to about 37.9 µM), without a hit: at the top dose activity change, negative = inhibition, hits mostly inhibitors | 1.2% of 300,000 active; calls by dose curve; tested in HEK293 cells; also: potency is read from the fitted curve at half-maximal effect; % is scaled to controls: 0 for no effect and ±100 for the full control effect; nearly all actives have a fitted effect of over 50% in size
Shiga inhibitor: A qHTS for Small Molecule Inhibitors of Shiga Toxin; 9.2% of 290,000 active; inhibition, % at 38.7 µM; AID 2315, 2010; Vero cells, Shiga toxin protein synthesis inhibition reporter; in the data active = inhibition mostly above about 28%, no sharp cut-off; inactive = mostly below about 43%; also: 0% is about no effect
Marburg entry inh: qHTS for inhibitors of binding or entry into cells for Marburg Virus | Marburg virus pseudotyped entry inhibition, cell reporter | Potency, µM (top dose mostly 37.8 µM), for the others: at the highest dose activity change, negative = inhibition, most hits filed as inhibitors | 1.8% of 300,000 active | AID 540276, 2011; calls by dose curve; tested in HEK293 cells; also: potency is read from the fitted curve at half-maximal effect; % is scaled to controls: 0 for no effect and ±100 for the full control effect
Numbers without * were called inactive; ? = inconclusive; . = no result shown; + = active, no number; ! = a repeat was not active; [ ] = remark or other dose.

SMILES	AMA1-RON2 inh	Cycloheximide cs	Lassa entry inh	Shiga inhibitor	Marburg entry inh
CCN(CC)c1nn2c(=O)c(C(=O)NCc3cccc(OC)c3OC)cnc2s1	.	.	3%[46.1 µM]	.	.
CC(C)CNc1nnnc2c1sc1nc(N3CCOCC3)c3c(c12)CC(C)(C)SC3	1%	-2	14µM*	-19	?
CSCC(=O)N1CCCC(CNC(=O)c2ccc(-c3ccccc3)cc2)C1 (centres undefined)	-10%	12*	-2%	22	-1%[46.1 µM]
CN(C)c1ccc(C=C2C(=O)OC(C)(C)OC2=O)cc1	-6%	5	11%[46.1 µM]	18	-4%[46.1 µM]
COc1ccc(NC(=O)CCS(=O)(=O)c2ccccc2)c(OC)c1	1%	15*	?	36*	?
COc1cc(C=NCc2ccccc2)ccc1O	-6%	.	.	.	.
Cc1nc2ccccc2c(=O)n1/N=C/c1ccco1	10%	11	.	13	.
O=C(CS(=O)(=O)c1ccccc1)Nc1ccc(Br)cn1	-10%	19*	28%	26*	-5%
NS(=O)(=O)c1ccc(N2N=C(c3ccc(Br)cc3)CC2c2ccc(F)cc2)cc1 (centres undefined)	46%	-3	7.9µM*	-2	10µM*
Nc1nc(-c2ccccc2)cn1N	-4%	23	17%	28	18%
COc1ccc(N2Nc3n[nH]c(N)c3N2)cc1	28%	43*	21%	58*	24%
CS(=O)(=O)Nc1ccc([N+](=O)[O-])cc1Oc1ccccc1	-16%	-3	0.016µM*!	-6	?
O=S(=O)(c1ccc(C2CCCCC2)cc1)N1CCN(c2cc(Cl)ccc2Cl)CC1	.	.	-3%[46.1 µM]	.	3%[46.1 µM]
CC1=C(C)/C(=N\OS(=O)(=O)c2ccccc2)C=CC1=O	?	-2	?	-15	7.9µM*
Cc1ccc(CN2CCN(C3CCNCC3)C(=O)C2=O)cc1	.	.	15%[46.1 µM]	.	.
Cc1ccc(/C(N)=N/OC(=O)c2ccc(Cl)cc2Cl)cc1	12%	82*	?	92*	7.1µM*
Cc1sc2ncnc(N3CCC(C(=O)Nc4ccc(Cl)cc4Cl)CC3)c2c1C	-12%	.	4%	.	-8%
CC(=O)c1ccc(Nc2cc(C)nc3ccccc23)cc1	-2%	18*	?	37	2.8µM*
CCOC(=O)c1ccc(NC(=O)CNC(=O)C2CCCCC2)cc1	-7%	-4	7%	-11	7%
Cc1ccc(-c2nnc(SCc3ccccc3)o2)cc1	.	.	25%[46.1 µM]	.	.
CCc1nn(CC(=O)N2CCN(c3cccc(C)c3C)CC2)c(=O)c2cc3sccc3n12	.	.	.	.	28%[46.1 µM]
CCOc1ccc(CNC(=O)c2cccn2-c2nnc(N3CCCCC3)s2)cc1OC	.	.	0%[46.1 µM]	.	.
CCCOC(=O)/C(C)=N\NC(=O)c1ccco1	64%	64*	?	154*	?
CC(=O)N(/N=C1\Sc2ccccc2C1=O)c1ccccc1	-4%	40*	?	37*	?
Cc1cc(NC(=O)c2noc3c2CCCCC3)no1	4%	29*	-18%	130*	?
SMILES	AMA1-RON2 inh	Cycloheximide cs	Lassa entry inh	Shiga inhibitor	Marburg entry inh
CC(=O)N/C(=C\c1ccccc1)C(=O)OCc1cc(C)ccc1C	3%	-2	-18%	27	16%[46.1 µM]
Cc1ccc(C(=O)Nc2nc(=O)n(C(=O)c3ccccc3C)s2)cc1	1%	13	-2%	8	?
COc1ccc(/C=C2\SC(=S)N(NC(=O)c3ccncc3)C2=O)cc1OC	.	-3	.	-4	.
O=C(C[n+]1ccccc1)N/N=C/c1c(F)cccc1Cl	3%	5	.	16	.
CC(=O)N(c1ccccc1C)c1ccccc1C	27%	.	?	.	?
Cc1csc(=Nc2ccccc2)n1Cc1ccco1	-7%	29*	.	31	.
CC(=O)c1cccc(OCC(=O)Nc2ccccc2N2CCOCC2)c1	10%	.	.	.	.
COC(=O)NC(=C(Cl)Cl)S(=O)(=O)c1ccccc1	-1%	82*	13µM*	128*	?
CCCCCCNCC1OCc2ccccc2CO1	-16%	2	0%	-7	28%
Clc1ccc(-c2csc(NNC3=NCCCCC3)n2)cc1	46%	26*	?	18	?
Nc1cc(C(F)(F)F)ccc1Nc1ccccc1	-19%	28*	.	77*	.
CC(C)[C@H](NC(=O)OCc1ccccc1)C(=O)OCC(=O)N1CCCCC1	-3%	.	-6%[46.1 µM]	.	?
O=C(c1c(Cl)cccc1Cl)N1CCN(c2ccccn2)CC1	9%	-2	2%	-10	3%
C/C(=C\C(=O)c1ccc(C)o1)Nc1ccc2c(c1)OCO2	-3%	23*	23%	49*	-6%
OC(Cc1ccnc2ccccc12)C(Cl)(Cl)Cl (centres undefined)	-1%	.	?	.	?
S=c1[nH]nc(-c2ccccc2)o1	17%	5	14%	29	3%
CCCn1nnc(NC(=O)c2ccc(Br)cc2)n1	-6%	45*	-1%	99*	3%
CCN(CC)S(=O)(=O)c1ccc2oc(Nc3ccccc3)nc2c1	14%	30*	4%[46.1 µM]	79*	?
COc1ccccc1Cc1nc2ccccc2nc1SCC(=O)N1CCN(c2ccccc2)CC1	.	.	3%[46.1 µM]	.	.
Cc1cccc(C2=NN(c3ccccc3)[C@H](CO)[C@H]2C)c1	.	22	.	+	.
Cc1cccc(OCCSc2nc(N)cc(N)n2)c1	68%	20*	.	45*	.
Cc1ccc(C(=O)N(CC(C)C)c2nc3ccccc3s2)o1	-6%	2	?	5	-2%
O=C(C1CCN(c2nc3ccc(Br)cc3s2)CC1)N1CCC2(CC1)OCCO2	4%	30*	-13%	59*	?
O=C(c1cnc2nc3ccccc3n2c1)c1cc(F)ccc1O	3%	14*	?	11	17%
COc1ccc(-c2csc(C(C)(O)c3ccccc3)n2)cc1 (centres undefined)	1%	.	.	.	.
CN(C)c1nc(NCc2ccccc2)nc(N/N=C/c2cccc(Br)c2)n1	9%	6	11%	6	?
CC1CCC/C(=N\NC(=S)NCc2ccccc2)C1 (centres undefined)	47%	-2	?	4	18%
Cc1ccc(Cn2c(/C=C/c3ccco3)nc3ccccc32)cc1	-7%	103*	20%	161*	?
CCc1nc(NC(C)(C)C)c2cnn(-c3ccccc3)c2n1	1%	41*	-24%[46.1 µM]	99*	-25%[46.1 µM]
